Source: PubChem
A selection: hits, their analogues and other compounds. The true share with any hit is near 11%.
JMJD2A Tudor: JMJD2A Tudor domain (human) inhibition. Potency, µM (doses to about 114 µM), for the others: at the top dose activity change, negative = inhibition, most hits filed as inhibitors. O75164. AlphaScreen JMJD2A-Tudor / H3K4me3 peptide binding. hit rate 4.4% among 390,000; further: on the % scale 0 is the no-effect control and ±100 the full control effect; nearly all actives have a fitted effect of over 50% in size
BAZ2B inh: BAZ2B (human) inhibition; AID 504333; hit rate 4.4% among 360,000; Q9UIF8; AlphaScreen BAZ2B-H3K14Ac peptide displacement; Potency, µM (doses to about 114 µM), for the others: at the highest dose activity change, negative = inhibition, actives largely listed as inhibitors; further: on the % scale 0 is the no-effect control and ±100 the full control effect; nearly all actives have a fitted effect of over 60% in size
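Multi-concentration screen (max 110 uM) measuring displacement of acetylated histone H3 peptide from BAZ2B by AlphaScreen, using 50 nM protein, 50 nM peptide and 10 ug/mL streptavidin donor plus Ni-chelate acceptor beads.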
G9a inh: blocks human histone lysine methyltransferase G9a | Q96KQ7 | G9a H3K9 monomethylation, AlphaScreen, 2 h | Potency, µM (series often up to 102 µM), inactives show at the highest dose activity, negative = inhibition, usual class: inhibitors | hit rate 8.8% among 350,000; further: on the % scale 0 is the no-effect control and ±100 the full control effect; nearly all actives have a fitted effect of over 75% in size
Target sequence (Q96KQ7 913-1193 limits assumed): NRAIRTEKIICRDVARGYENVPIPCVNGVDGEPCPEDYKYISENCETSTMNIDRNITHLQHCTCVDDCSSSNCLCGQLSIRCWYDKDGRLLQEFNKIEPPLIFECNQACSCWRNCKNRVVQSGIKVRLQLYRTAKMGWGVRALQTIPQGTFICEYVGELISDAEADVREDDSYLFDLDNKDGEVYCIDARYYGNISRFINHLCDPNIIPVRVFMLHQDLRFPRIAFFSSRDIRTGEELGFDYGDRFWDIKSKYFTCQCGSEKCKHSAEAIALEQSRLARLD
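Readings reflect AlphaScreen signal from monomethyl-H3K9 antibody detection. HMT at 20 nM; substrate b-H3K9 500 nM; cofactor SAM 20 uM; 2 h RT reaction; compounds tested as titrations in qHTS with 15 min preincubation.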
L3MBTL1 block: inhibitors of human L3MBTL1 | Q9Y468 | AlphaScreen L3MBTL1–H3K9me1 peptide binding | Potency, µM (series often up to 57.1 µM), for inactives: at the top dose activity, negative = inhibition, usual class: inhibitors | hit rate 0.66% among 230,000 | AID 485360; further: on the % scale 0 is the no-effect control and ±100 the full control effect; nearly all actives have a fitted effect of over 60% in size
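L3MBTL1 50 nM + b-AHA-H3(1-15)K9me1 75 nM, 30 min RT; compound added, 30 min RT; streptavidin donor/Ni-chelate acceptor beads 10 ug/mL each final, 30 min RT dark; AlphaScreen read.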
HP1b binding inh: HP1-beta chromodomain-methylated histone interaction inhibition; Potency, µM (titrated, usually from 114 µM), inactives show at the top dose activity change, negative = inhibition, usual class: inhibitors; AlphaScreen HP1-beta / biotin-H3K9me3 peptide binding; P83916; hit rate 0.56% among 390,000; AID 540317; further: nearly all actives have a fitted effect of over 70% in size
Target sequence (P83916 whole entry, looked up): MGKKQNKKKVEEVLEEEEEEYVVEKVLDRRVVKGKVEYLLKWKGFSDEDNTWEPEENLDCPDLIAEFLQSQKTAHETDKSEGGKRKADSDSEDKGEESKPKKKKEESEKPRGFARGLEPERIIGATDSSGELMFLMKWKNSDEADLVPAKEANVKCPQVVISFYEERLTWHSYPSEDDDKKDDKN
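Compound inhibition of the preformed complex between 50 nM HP1-beta and 50 nM biotinylated H3K9me3 peptide was read by AlphaScreen. Buffer was PBS pH 7.4 with 0.01% Tween-20. Incubations ran 30 min at room temperature, with 10 ug/mL donor/acceptor beads.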
Numbers without * were called inactive; ? = inconclusive; . = no result shown; [ ] = another dose, or the depositor's remark. The call rests on the fitted dose curve; in most records, active means well fitted inhibition curve with a large enough effect; inconclusive means small, poorly fitted or top-dose-only effect; inactive means no such curve, though single readings can be large or run the other way. Potency means the concentration at half of the fitted maximal effect.

SMILES	JMJD2A Tudor	BAZ2B inh	G9a inh	L3MBTL1 block	HP1b binding inh
CCn1cc(C(=O)NCc2ccc(C)cc2)c(=O)c2cc(S(=O)(=O)N3CCCCCC3)ccc21	-27.6%	1.5%	-13.5%[59 µM]	.	-7.5%
O=C(Nc1cccc(C(=O)N2CCN(c3ccc(F)cc3)CC2)c1)c1nsc2ccccc12	-19.5%	-13.0%	?	.	19.3%[57 µM]
COc1ccc(N2CCN(C(=O)CN3CCN(c4nc(-c5ccc(F)cc5)cs4)CC3)CC2)cc1	31.6µM*	20µM*	?	-2.3%	?
c1ccc(Nc2cc(-c3ccoc3)ncn2)cc1	.	.	-14.9%[0.501 µM]	.	.
CCC(CO)Nc1ncc([N+](=O)[O-])cc1C#N (stereo unspecified)	-22.8%	-1.2%	7.6%[59 µM]	5.1%	16.7%
Cc1ccc(N2C(=O)CC(Sc3nc4ccccc4o3)C2=O)cc1Cl (stereo unspecified)	?	4.8%	11.2µM*	-4.6%	75.4%
CC1CCCN(C(=O)COC(=O)c2ccc3[nH]c4c(c3c2)CCCC4)C1 (stereo unspecified)	-9.0%	50.1µM*	?	-9.4%	-4.9%
COc1cc(NC(=O)CN2CCN(c3ccccc3O)CC2)c(C)cc1[N+](=O)[O-]	-16.2%	-8.2%	10µM*	-9.7%	15.2%
COC(=O)[C@@]1(Cc2ccc(OC)cc2)[C@H]2c3cc(C(=O)N4CCCC4)n(CCO)c3C[C@H]2CN1C(=O)c1ccccc1	-28.9%	-31.8%	50.1µM*	-6.7%	10.2%
O=C(NCc1cccnc1)/C(=C\c1ccc(-c2ccc(Br)cc2)o1)S(=O)(=O)c1ccccc1	?	?	14.1µM*	-8.2%	-4.7%
Cc1ccc(NC(=O)c2sc(=S)n(-c3cc(C)ccc3F)c2N)cc1	?	?	8.91µM*	.	?
CC(C)OCCCNc1ncc2c(n1)CC(c1ccc(N(C)C)cc1)CC2=O (stereo unspecified)	?	-38.2%	35.5µM*	-3.9%	-9.4%
Cc1cc(C)cc(OCC(=O)O/N=C(\N)c2cccnc2)c1	14.0%	-6.9%	.	18.9%	71.8%
CCc1ccc(Nc2nnc(SCC(=O)Nc3cccc(S(=O)(=O)NC4=NCCCCC4)c3)s2)cc1	-32.1%	-29.9%	6.31µM*	-10.1%	9.1%
CN(C)C(=S)NC(=NCc1ccc([N+](=O)[O-])cc1)c1ccccc1	-14.6%	-16.9%	70.8µM*	.	56.2%
COc1cccc(/C=C2\SC(=S)N(N3C(=O)CCCC3=O)C2=O)c1	-85.2%	25.1µM*	22.4µM*	-9.9%	?
Cc1cc(C)cc(C(=O)NC(CC(N)=O)c2ccc(N3CCN(C)CC3)c([N+](=O)[O-])c2)c1 (stereo unspecified)	0.0%	-2.8%	?	-4.4%	41.5%
CCN(CC)CCOc1ccc2c(c1)C(=NO)c1cc(OCCN(CC)CC)ccc1-2	-27.0%	8.4%[57.1 µM]	?	-2.6%	-7.2%
O=C(NC(=S)N1CCN(c2ccccn2)CC1)c1ccccc1	-13.9%	-7.8%	39.8µM*	-4.1%	12.1%
CC(=O)/C(C#N)=C1\NC(=O)C(Cc2ccccc2C)S1 (stereo unspecified)	?	-23.4%	20µM*	.	19.9%
CCCCOc1cccc(C(=O)NC(=S)Nc2ccc(Cl)c(C(=O)O)c2)c1	-12.3%	?	11.2µM*	-3.7%	-7.6%
Cc1ccc(NC(=S)N(CCCN2CCOCC2)Cc2ccccn2)cc1	-2.0%	2.4%	-12.1%[59 µM]	-1.9%	35.1%
CCOC(=O)c1c(-n2c(C)cc(C=O)c2C)sc2c1CCCC2	56.2µM*	?	?	-3.6%	-29.8%
COc1cccc(-n2c(CN3CCN(c4ccccn4)CC3)nc3ccc([N+](=O)[O-])cc3c2=O)c1	-32.2%	56.2µM*	28.2µM*	.	-7.2%[57 µM]
CCC(=O)Nc1c(C)nn(-c2ccc(C)c(C)c2)c1C	0.7%	-21.8%	28.2µM*	-3.2%	7.8%
SMILES	JMJD2A Tudor	BAZ2B inh	G9a inh	L3MBTL1 block	HP1b binding inh
NC(=O)C1CCN(c2oc(-c3ccccc3)nc2S(=O)(=O)c2ccc(Br)cc2)CC1	31.6µM*	?	.	.	47.7%
COc1ccccc1OS(=O)(=O)c1ccc(NC(C)=O)cc1	-18.9%	-5.9%	-4.1%[59 µM]	5.1%	21.4%
O=C(N/N=C/c1ccc(O)cc1O)c1ccc(CN2C(=O)c3cccc4cccc2c34)cc1	3.5%	-2.5%	79.4µM*	6.4%	55.4%
COc1ccccc1OCC(=O)/C=C1/N(C)c2ccccc2C1(C)C	9.6%	14.3%	-8.1%	-29.2%	23.3%
COc1ccc(C(O)P(=O)(OCCC(C)C)c2ccc(N(C)C)cc2)cc1 (stereo unspecified)	-21.4%	-17.7%	15.9%	.	32.4%
CCOCC(=O)Nc1nnc(Cc2ccc(OC)c(OC)c2)s1	-16.2%	-16.0%	15.8µM*	5.2%	-19.2%
C#CCOCCOCCOCCNc1nc(N2CCN(C(=O)[C@H]([C@@H](C)CC)n3cc([C@@H](N)CC(C)C)nn3)CC2)nc(N2CCN(C(=O)[C@H](Cc3ccc(O)cc3)n3cc([C@@H](N)CC(C)C)nn3)CC2)n1	?	50.1µM*	?	-17.9%	17.5%
COc1ccc(C(=O)CCC(=O)Nc2cc(C)ccc2C)cc1	-6.4%	-1.6%	-23.5%[59 µM]	.	26.1%
CC1CN(CCCCOc2ccc3ccccc3c2)CC(C)O1 (stereo unspecified)	1.41µM*	?	2µM*	-0.8%	?
O=[N+]([O-])c1ccccc1/C=C/C=N/N1CCCCC1	17.8µM*	20µM*	39.8µM*	.	50.1µM*
Cc1cc(=O)oc2cc(OCCSCCN3CCCCC3)ccc12	-9.9%	5.1%	2.9%	-0.8%	9.6%
Nn1c(SCCOc2ccccc2)nnc1-c1cccnc1	-16.2%	-3.1%	50.1µM*	5.3%	25.2%
Cc1ccc(CNC(=O)C2CCCN(S(=O)(=O)c3ccc4c(c3)oc(=O)n4C)C2)cc1 (stereo unspecified)	-5.6%	-3.1%	16.5%[59 µM]	.	60.7%
O=C(Nc1nc2ccc(Cl)cc2s1)c1ccc(Br)o1	?	11.1%	-42.7%[59 µM]	-1.7%	43.2%
Cc1ccc(S(=O)(=O)N2CCN(S(=O)(=O)c3ccc4c(c3)OCCCO4)CC2)cc1	-26.2%[57.1 µM]	.	.	.	12.1%[57 µM]
CNCCOc1ccccc1-c1ccccc1	3.55µM*	?	?	.	-57.8%
COc1cc(C(=O)NCC(=O)N/N=C/c2ccc(-c3cccc([N+](=O)[O-])c3)o2)cc(OC)c1OC	-22.1%	-23.1%	10µM*	.	17.8%
CCN1CCN(C(c2cccc(F)c2)c2c(O)cc(C)n(CCOC)c2=O)CC1 (stereo unspecified)	-17.9%	-2.7%	?	.	37.8%[57 µM]
